These results are taken from PubChem BioAssay (Tox21).

Assay [1] has as its target Progesterone receptor (Homo sapiens) (UniProt P06401). In words: qHTS assay to identify small molecule agonists of the progesterone receptor (PR) signaling pathway (AID 1346784; calls by dose curve; further: nearly all actives have a fitted effect of over 30% in size). The essentials:
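PR-UAS-bla HEK 293T cells (beta-lactamase reporter under UAS) in 2% charcoal-stripped FBS, dosed with 23 nL compound after 6 hr, incubated 16hr at 37C. LiveBLAzer B/G FRET substrate added, fluorescence read after 2 hours.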

The target is the same in assay [2]. In words: qHTS assay to identify small molecule antagonists of the progesterone receptor (PR) signaling pathway (AID 1346795; active means well fitted inhibition curve with a large enough effect in the signal ratio in the repeat runs, not every such curve was filed as active; the % refers to the signal ratio). Put shortly: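 PR-UAS-bla HEK293T cells with beta-lactamase reporter under UAS control, in 2% charcoal-stripped FBS, treated with compounds plus 1 nM promegestone (R5020, final) for 16 hr at 37C. Read-out: FRET beta-lactamase substrate fluorescence after 2 hr at room temperature.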

Assay [3] in a line: qHTS assay to identify small molecule antagonists of the progesterone receptor (PR) signaling pathway - cell viability counter screen (AID 1346798). Further: series mostly up to about 92 µM; nearly all actives have a fitted effect of over 50% in size. The essentials:
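PR-UAS-bla HEK293T cells, 3,000/well in 2% charcoal-stripped FBS medium, dosed with compounds plus R5020 agonist and incubated 16 h at 37C. Viability then measured in the same wells by CellTiter-Glo luminescence after 30 min at RT.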

Assay [4] in a line: qHTS assay to identify small molecule agonists of the progesterone receptor (PR) signaling pathway - cell viability counter screen (AID 1346799; calls by dose curve; further: nearly all actives have a fitted effect of over 45% in size). The essentials:
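Counter screen in the PR-UAS-bla HEK293T wells (2% charcoal-stripped FBS, 16 h compound exposure at 37 C) after the bla read. CellTiter-Glo added, 30 min at room temperature, luminescence read as cell viability.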
(In general: qHTS replaces the single test concentration by a dilution series.)

A short description of assay [5]: qHTS assay to identify small molecule antagonists of the TGF-beta/Smad signaling pathway - cell viability counter screen (AID 1346824). Further: nearly all actives have a fitted effect of over 50% in size. The essentials: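 Cytotoxicity counter-screen run in the same wells as the beta-lactamase Smad reporter read: CellTiter-Glo luminescence after 30 min at room temperature. HEK 293T SBE-bla cells had 5 hr compound exposure at 37 C with TGF-beta1 (0.25 ng/mL stock).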

A short description of assay [6]: qHTS assay to identify small molecule agonists of the TGF-beta/Smad signaling pathway - cell viability counter screen (AID 1346829). Further: top concentration of the series differs between compounds; nearly all actives have a fitted effect of over 45% in size. Put shortly: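 Same-well cytotoxicity: CellTiter-Glo added after the 2 hr room-temperature beta-lactamase substrate step, luminescence measured 30 min later; cells had 5 hr of compound at 37 C.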
Assay [7] is described as follows: qHTS assay to identify small molecule agonists of the TGF-beta/Smad signaling pathway (AID 1346859; active means well fitted activation curve with a large enough effect in the signal ratio in the repeat runs, not every such curve was filed as active; the % refers to the signal ratio; further: series mostly up to about 77 µM). The essentials:
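SBE-bla HEK293T cells plated overnight, then compound exposure for 5 h at 37 C. Beta-lactamase reporter read with LiveBLAzer B/G FRET substrate after 2 h at room temperature, fluorescence at 405 nm excitation, 460/530 nm emission.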

A short description of assay [8]: Human pregnane X receptor (PXR) small molecule agonists, qHTS cell viability counter screen (AID 1346977). Further: nearly all actives have a fitted effect of over 50% in size. The essentials: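 PXR-Luc HepG2 cells (2,000/well, 5% charcoal-stripped FBS) preincubated 5 hr, then exposed to compounds 24 hr at 37 C. Viability read in the same wells by CellTiter-Fluor fluorescence, reagent added at 23 hr, 1 hr incubation.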
The nature of assay [9]: Caspase-3/7 induction in HepG2 cells by small molecules, qHTS assay (AID 1346978). Further: nearly all actives have a fitted effect of over 15% in size. The essentials:
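Caspase-3/7 induction was measured by Caspase-Glo 3/7 luminescence (30 min, room temperature) after a 17 hr compound exposure of wild-type HepG2 cells seeded at 2,000 per well and pre-incubated 5 hr.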

A short description of assay [10]: Caspase-3/7 induction in CHO-K1 cells by small molecules, qHTS cell viability counter screen (AID 1346979). Further: nearly all actives have a fitted effect of over 35% in size. The essentials:
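Wild-type CHO-K1 cells (1,500/well) treated with compound after 5 h plating; after 16 h at 37C, viability read as CellTiter-Fluor fluorescence following 1 h reagent incubation, in the same wells as the caspase read.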

Assay [11] in a line: Caspase-3/7 induction in CHO-K1 cells by small molecules, qHTS assay (AID 1346980). Further: nearly all actives have a fitted effect of over 15% in size. The essentials: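 Luminescent Caspase-Glo 3/7 read (30min, room temperature) quantified apoptosis induction. Cells were wild-type CHO-K1, treated with compound for 17hr at 37 C and 5% CO2.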
The nature of assay [12]: Caspase-3/7 induction in HepG2 cells by small molecules, qHTS cell viability counter screen (AID 1346981). Further: series mostly up to about 92 µM; nearly all actives have a fitted effect of over 30% in size. The essentials: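 Cell viability is measured as a cytotoxicity counter screen alongside the Caspase-Glo 3/7 readout in identical wells. Wild-type HepG2 cells are treated with test compounds for 16 hr at 37 C before CellTiter-Fluor addition and a 1-hr incubation.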

The target in assay [13] is Nuclear receptor subfamily 1 group I member 2 (Homo sapiens) (UniProt O75469). Description: Human pregnane X receptor (PXR) small molecule agonists, qHTS assay (AID 1346982). Further: nearly all actives have a fitted effect of over 35% in size. Put shortly: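 Cells: HepG2 stably carrying PXR-Luc. Medium held 5% charcoal-stripped FBS. Compounds in DMSO added after 5 hr plating, incubated 24 hr, then luminescence quantified with ONE-Glo.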
Nuclear receptor subfamily 1 group I member 2 (Homo sapiens), sequence (O75469 whole entry, looked up): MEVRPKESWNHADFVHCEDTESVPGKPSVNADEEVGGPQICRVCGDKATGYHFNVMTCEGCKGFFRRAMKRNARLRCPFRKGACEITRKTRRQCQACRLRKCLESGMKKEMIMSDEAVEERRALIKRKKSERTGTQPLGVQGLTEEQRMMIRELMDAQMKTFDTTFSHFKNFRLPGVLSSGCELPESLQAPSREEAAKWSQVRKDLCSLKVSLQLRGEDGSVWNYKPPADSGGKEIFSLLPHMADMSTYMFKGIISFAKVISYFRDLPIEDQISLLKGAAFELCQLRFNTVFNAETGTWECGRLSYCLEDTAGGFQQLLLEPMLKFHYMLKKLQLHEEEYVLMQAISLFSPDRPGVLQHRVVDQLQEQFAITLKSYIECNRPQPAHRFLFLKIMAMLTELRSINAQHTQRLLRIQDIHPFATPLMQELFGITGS

Assay [14] concerns the target Nuclear receptor subfamily 1 group I member 2 (Rattus norvegicus) (UniProt Q9R1A7). In words: Rat pregnane X receptor (rPXR) activation by small molecules, qHTS assay (AID 1346983). Further: nearly all actives have a fitted effect of over 20% in size. The note with it: rPXR luciferase reporter cells, One-Glo luminescence, 24 h; stronger effect = higher value. The essentials: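 Luminescent readout (One-Glo luciferase, 30 min room temperature) followed 24 hr compound treatment at 37 C of rPXR cells plated 2,000 per well and preincubated 5hr; qHTS format with compounds delivered in DMSO.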

Assay [15] has as its target Nuclear receptor subfamily 1 group I member 2 (Homo sapiens) (UniProt O75469). Description: CYP3A4 induction through human pregnane X receptor (PXR) by small molecules, qHTS assay (AID 1346984). Further: nearly all actives have a fitted effect of over 40% in size. The essentials: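 Quantitative HTS in DPX-2 cells, i.e. HepG2 transfected with PXR response element and CYP3A4-promoter luciferase. Compounds in DMSO incubated 24hr at 37C; then P450-Glo CYP3A4 substrate, 3uM final, 3hr; One-Glo luminescence.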

Assay [16] has the same target. Description: Human pregnane X receptor (PXR) activation by small molecules, qHTS assay (AID 1346985). Further: nearly all actives have a fitted effect of over 40% in size. The essentials: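 DPX-2 cells (HepG2 co-transfected with a PXR response element and a CYP3A4-promoter luciferase construct) were seeded at 2,000 per well, rested 5 hr at 37C, then exposed to DMSO-dissolved compounds for 24 hr. Activation was read as luciferase luminescence.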

In assay [17] the target is Cytochrome P450 2D6 (Homo sapiens) (UniProt P10635). Description: Cytochrome P450 Family 2 Subfamily D Member 6 (CYP2D6) small molecule antagonists: luciferase reporter qHTS assay (AID 1671196). Further: series mostly up to about 120 µM; nearly all actives have a fitted effect of over 50% in size. Put shortly: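 Enzyme and proluciferin substrate were first combined with test chemical for 10 min at room temperature. Adding NADPH regeneration solution started a 1 h reaction, stopped with luciferin detection reagent and read by luminescence 20 min later.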
Cytochrome P450 2D6 (Homo sapiens), sequence (P10635 whole entry, looked up): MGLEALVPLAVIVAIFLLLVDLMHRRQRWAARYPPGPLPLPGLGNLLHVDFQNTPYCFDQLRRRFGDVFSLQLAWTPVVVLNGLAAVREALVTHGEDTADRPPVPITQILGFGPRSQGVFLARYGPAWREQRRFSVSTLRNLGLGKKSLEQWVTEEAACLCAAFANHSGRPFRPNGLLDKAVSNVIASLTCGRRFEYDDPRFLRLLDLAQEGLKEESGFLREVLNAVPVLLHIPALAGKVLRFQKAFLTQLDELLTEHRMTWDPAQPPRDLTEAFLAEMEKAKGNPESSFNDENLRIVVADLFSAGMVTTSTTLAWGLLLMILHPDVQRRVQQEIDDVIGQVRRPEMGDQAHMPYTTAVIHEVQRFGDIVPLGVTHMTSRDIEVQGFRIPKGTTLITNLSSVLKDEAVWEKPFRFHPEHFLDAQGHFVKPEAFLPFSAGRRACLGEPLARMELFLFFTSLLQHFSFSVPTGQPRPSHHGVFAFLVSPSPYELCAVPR
For orientation: Reporter assays use an easily measured gene product as a stand-in for the process of interest.

The target of assay [18] is Cytochrome P450 2C19 (Homo sapiens) (UniProt P33261). Description: Cytochrome P450 Family 2 Subfamily C Member 19 (CYP2C19) small molecule antagonists: luciferase reporter qHTS assay (AID 1671197). Further: nearly all actives have a fitted effect of over 65% in size. Further: potency means the concentration at half of the fitted maximal effect. Put shortly: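 Quantitative high-throughput screen of the Tox21 library using CYP2C19 with proluciferin substrate. Reaction: NADPH regeneration, 37C, 1 h, after 10 min compound preincubation at room temperature. Readout: luminescence.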
Cytochrome P450 2C19 (Homo sapiens), sequence (P33261 whole entry, looked up): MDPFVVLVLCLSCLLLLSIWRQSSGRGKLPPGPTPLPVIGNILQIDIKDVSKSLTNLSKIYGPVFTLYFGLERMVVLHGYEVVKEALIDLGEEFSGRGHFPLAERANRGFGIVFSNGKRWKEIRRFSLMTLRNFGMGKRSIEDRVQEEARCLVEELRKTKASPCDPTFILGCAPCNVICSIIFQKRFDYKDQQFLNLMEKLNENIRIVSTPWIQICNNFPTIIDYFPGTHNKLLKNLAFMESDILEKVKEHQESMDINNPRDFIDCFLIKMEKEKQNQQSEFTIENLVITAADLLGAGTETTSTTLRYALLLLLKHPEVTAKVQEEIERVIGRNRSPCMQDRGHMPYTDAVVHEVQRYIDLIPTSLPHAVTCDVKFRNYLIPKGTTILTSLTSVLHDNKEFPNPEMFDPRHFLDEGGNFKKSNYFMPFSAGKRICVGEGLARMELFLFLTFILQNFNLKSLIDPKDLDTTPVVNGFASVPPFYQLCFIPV

For assay [19], the target named is Thyrotropin-releasing hormone receptor (Homo sapiens) (UniProt P34981). Description: qHTS assay to identify small molecule antagonists of the thyrotropin-releasing hormone receptor (TRHR) signaling pathway (AID 1346877; active means well fitted inhibition curve with a large enough effect in the repeat runs, not every such curve was filed as active; further: series mostly up to about 51 µM). Put shortly: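 Antagonism is measured as suppression of the calcium response to 1 nM TRH in TRHR-HEK293 cells that have been dye-loaded for 2 h at 37 °C after overnight plating. Each compound is tested at 15 concentrations in triplicate.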
Thyrotropin-releasing hormone receptor (Homo sapiens), sequence (P34981 whole entry, looked up): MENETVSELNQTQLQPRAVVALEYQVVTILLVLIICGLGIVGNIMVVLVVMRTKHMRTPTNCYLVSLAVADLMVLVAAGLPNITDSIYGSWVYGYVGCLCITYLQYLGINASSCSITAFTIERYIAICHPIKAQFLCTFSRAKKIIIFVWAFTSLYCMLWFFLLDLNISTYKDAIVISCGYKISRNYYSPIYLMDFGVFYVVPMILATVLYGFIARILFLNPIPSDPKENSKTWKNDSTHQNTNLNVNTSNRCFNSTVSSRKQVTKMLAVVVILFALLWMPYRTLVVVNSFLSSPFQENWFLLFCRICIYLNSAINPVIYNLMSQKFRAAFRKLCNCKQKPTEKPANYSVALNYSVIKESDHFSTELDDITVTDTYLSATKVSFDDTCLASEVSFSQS

Assay [20] shares this target. Description: qHTS assay to identify small molecule agonists of the thyrotropin-releasing hormone receptor (TRHR) signaling pathway (AID 1346891; calls by dose curve; further: series mostly up to about 58 µM). Put shortly: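 HEK293 cells expressing TRHR plated 18 h at 37 C/5% CO2, calcium dye-loaded 2 h at 37 C, then compound added (agonist mode); kinetic calcium fluorescence read 3 min at 1 s intervals; 15 concentrations in triplicate.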

Results filed as inconclusive are left out. The source holds several records for some structures; these can differ, active in one and inactive in another. Active and inactive are the calls of the source. Unless noted, the call rests on the fitted dose curve; in most records, active means well fitted curve in the direction sought with a large enough effect in the repeat runs; inconclusive means weak or mixed curves; inactive means no such curve, though single readings can be large; an effect the other way counts as inactive or inconclusive.
On the % scale 0 is the no-effect control and ±100 the full control effect.

Progesterone receptor (Homo sapiens), sequence (P06401 whole entry, looked up): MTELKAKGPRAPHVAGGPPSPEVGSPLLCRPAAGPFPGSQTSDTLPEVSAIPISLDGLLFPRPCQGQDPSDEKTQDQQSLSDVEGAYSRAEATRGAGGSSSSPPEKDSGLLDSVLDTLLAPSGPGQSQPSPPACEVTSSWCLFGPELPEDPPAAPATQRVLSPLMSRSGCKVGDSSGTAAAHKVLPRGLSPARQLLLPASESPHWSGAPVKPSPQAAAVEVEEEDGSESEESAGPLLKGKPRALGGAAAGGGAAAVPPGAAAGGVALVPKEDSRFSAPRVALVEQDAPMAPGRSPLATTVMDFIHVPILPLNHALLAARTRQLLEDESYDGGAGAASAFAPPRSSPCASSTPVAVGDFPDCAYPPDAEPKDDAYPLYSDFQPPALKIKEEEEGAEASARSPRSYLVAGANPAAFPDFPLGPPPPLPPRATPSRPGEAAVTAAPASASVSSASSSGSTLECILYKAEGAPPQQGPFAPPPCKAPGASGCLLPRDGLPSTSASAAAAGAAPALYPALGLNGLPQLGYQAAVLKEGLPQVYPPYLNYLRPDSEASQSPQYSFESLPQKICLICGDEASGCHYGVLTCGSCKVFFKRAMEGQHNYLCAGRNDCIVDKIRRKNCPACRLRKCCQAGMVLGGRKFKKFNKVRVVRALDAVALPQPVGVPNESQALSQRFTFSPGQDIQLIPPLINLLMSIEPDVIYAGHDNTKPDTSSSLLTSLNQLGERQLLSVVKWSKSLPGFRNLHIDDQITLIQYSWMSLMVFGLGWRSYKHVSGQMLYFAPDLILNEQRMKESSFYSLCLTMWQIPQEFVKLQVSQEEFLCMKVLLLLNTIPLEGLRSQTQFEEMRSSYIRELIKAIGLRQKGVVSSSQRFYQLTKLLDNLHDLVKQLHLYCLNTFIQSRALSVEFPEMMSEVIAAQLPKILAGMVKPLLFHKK
Nuclear receptor subfamily 1 group I member 2 (Rattus norvegicus), sequence (Q9R1A7 whole entry, looked up): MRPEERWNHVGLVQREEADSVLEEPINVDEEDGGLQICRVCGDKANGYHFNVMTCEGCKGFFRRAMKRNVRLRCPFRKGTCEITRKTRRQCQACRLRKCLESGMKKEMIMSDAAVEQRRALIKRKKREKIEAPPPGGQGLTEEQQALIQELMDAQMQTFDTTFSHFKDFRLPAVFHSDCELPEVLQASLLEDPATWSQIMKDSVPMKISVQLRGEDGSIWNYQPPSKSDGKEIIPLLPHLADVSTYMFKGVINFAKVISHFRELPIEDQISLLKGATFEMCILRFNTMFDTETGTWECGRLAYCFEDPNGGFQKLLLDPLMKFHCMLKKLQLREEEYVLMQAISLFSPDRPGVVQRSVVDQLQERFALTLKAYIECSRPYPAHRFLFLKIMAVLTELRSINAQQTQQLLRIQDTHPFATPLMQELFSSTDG

As for `CCCCCCCC(=O)O`, the Potency result in assay [1], in [2], in assay [3], in assay [4], in assay [5] and in assay [6] was “inactive” in each case. Moreover, the Potency result in assay [7], in [8], in assay [9], in assay [10], in [11] and in [12] was “inactive” each time. The Potency result in [13], in [15] and in [17] was “inactive” throughout. Further, in [14], the max activation was 0.66% (inactive). The outcome in assay [16] was inactive. Further, in assay [18], the Potency is 38.5 µM (active) and inactive.

Turning to `CC(C)(CO)CO`, the Potency result in assay [1], in assay [2], in [3], in assay [4], in [5] and in assay [6] was “inactive” in each case. For the same molecule, the Potency entry in assay [7], in assay [19], in assay [9], in [10], in assay [11] and in assay [12] was “inactive” throughout. Further, the Potency entry in [13], in assay [17] and in assay [18] was “inactive” each time. In addition, the result in [20] was inactive.

As for `OCC(O)CS` (stereo not drawn), the Potency entry in [1], in assay [2], in [3], in [4], in assay [5] and in assay [7] was “inactive” throughout. Besides, the Potency result in assay [19], in [8], in [9], in assay [10], in assay [11] and in assay [12] was “inactive” throughout. Besides, the Potency entry in assay [13], in assay [15], in [17] and in [18] was “inactive” in each case. Further, the call in assay [20] and in [16] was inactive. In addition, the max activation in assay [14] was -1.93% (inactive).

`O=C1CCCCCCCCCCC1`: the Potency result in assay [1], in assay [2], in assay [3], in assay [4], in [5] and in assay [6] was “inactive” in each case. Besides, the Potency result in assay [7], in assay [8], in assay [9], in assay [10], in [11] and in assay [12] was “inactive” in each case. For the same molecule, the Potency result in [13], in assay [17] and in [18] was “inactive” in each case.
